Data on 25 compounds can be found in ChEMBL document CHEMBL4296182, “CO-ADD screening of NIH NCI Diversity Set V”.

The subject of one test is Staphylococcus aureus. The test is described as follows: Antibacterial activity against Staphylococcus aureus MRSA ATCC 43300 (CO-ADD:GP_020); MIC in CAMBH media using NBS plates, by Resazurin F(560/590). The format is functional. The conditions noted are these: Concentration 20 uM, ASSAY_TEST Inhibition of Bacterial Growth, detection method Resazurin, Fluorescence (ex560/em590), MEDIA CAMHB, plate type 384well, CORNING #3640, time 18 hr. On the technique in general: The colour change of resazurin is a common sign of viable cells or microbes.

In a further test the test system is Acinetobacter baumannii. The test is described as follows: Antibacterial activity against Acinetobacter baumannii ATCC 19606 (CO-ADD:GN_034); MIC in CAMBH media using NBS plates, by Resazurin F(560/590). It counts as functional. The conditions noted are these: Concentration 20 uM, ASSAY_TEST Inhibition of Bacterial Growth, detection method Resazurin, Fluorescence (ex560/em590), MEDIA CAMHB, plate type 384well, CORNING #3640, time 18 hr.

The subject of a further test is Escherichia coli. The test is described as follows: Antibacterial activity against Escherichia coli ATCC 25922 (CO-ADD:GN_001); MIC in CAMBH media using NBS plates, by Resazurin F(560/590). It counts as functional. The conditions noted are these: Concentration 20 uM, ASSAY_TEST Inhibition of Bacterial Growth, detection method Resazurin, Fluorescence (ex560/em590), MEDIA CAMHB, plate type 384well, CORNING #3640, time 18 hr.

The subject of the next test is Klebsiella pneumoniae. The conditions noted are these: Concentration 20 uM; ASSAY_TEST Inhibition of Bacterial Growth; detection method Absorption (OD600); MEDIA CAMHB; plate type 384well; NBS; CORNING #3640; time 18 hr.
For the next test, the system named is Candida albicans. As to conditions: 20 µM.
The test system of a further test is Cryptococcus neoformans. The conditions noted are these: Concentration 20 uM; ASSAY_TEST Inhibition of Fungal Growth; detection method Resazurin; Absorption (OD600-OD570); plate type 384well; NBS; CORNING #3640.

Molecules are shown by their SMILES. For part of these data: Results with a measured potency or affinity are listed apart.

The term Inhibition denotes the relative decrease from the control value, in per cent. On to `Cc1nc2[nH]c(=O)n(O)c(=O)c2s1`, for which the Inhibition with Staphylococcus aureus is 4.12%; in the test with Acinetobacter baumannii it was -18.15%; in the test with Escherichia coli it was 5.04%; in the test on Klebsiella pneumoniae, 12.49%; in the test on Candida albicans it was 3.41%; in the test on Cryptococcus neoformans it was -6.64%.
Take `COc1cccc(-c2nnc(N)o2)c1`: the Inhibition is 11.58% with Staphylococcus aureus; -10.93% with Acinetobacter baumannii; 4.71% with Escherichia coli; 8.97% in the test on Klebsiella pneumoniae; 1.68% in the test with Candida albicans; -2.41% with Cryptococcus neoformans.
`O=c1cc(-c2ccccc2)oc2ccc(O)cc12` [6-HYDROXYFLAVONE]: the Inhibition is -4.33% with Staphylococcus aureus; -2.45% in the test with Acinetobacter baumannii; -5.6% with Escherichia coli; 8.45% in the test with Klebsiella pneumoniae; 7.78% with Candida albicans; -10.88% in the test on Cryptococcus neoformans.
Consider `Cc1ccc(NC(=O)Nc2c(Cl)cccc2Cl)cn1`, for which the Inhibition in the test on Staphylococcus aureus was 20.25%; with Acinetobacter baumannii it was -2.44%; with Escherichia coli, -14.35%; with Klebsiella pneumoniae, 6.22%; in the test with Candida albicans, 3.4%; in the test with Cryptococcus neoformans, 18.5%.
Consider `Nc1ccccc1SC1CC(=O)N(c2ccc(Cl)c(Cl)c2)C1=O` (stereo not given), for which the Inhibition in the test on Staphylococcus aureus was 1.48%; in the test with Acinetobacter baumannii, 12.22%; in the test with Escherichia coli it was 0.8%; in the test on Klebsiella pneumoniae it was 8.81%; with Candida albicans, 8.62%; with Cryptococcus neoformans it was -1.72%.
Consider `Cc1nccnc1Sc1ccccc1`, for which the Inhibition in the test on Staphylococcus aureus was 3.9%; in the test on Acinetobacter baumannii it was -12.89%; with Escherichia coli it was 2.25%; in the test with Klebsiella pneumoniae, 5.26%; in the test on Candida albicans, 7.15%; in the test with Cryptococcus neoformans, -6.77%.
As for `CCN(CC)c1ccc(/C=C/c2cc(-c3ccccc3)c3ccccc3n2)cc1`, the Inhibition was 16.67% with Staphylococcus aureus; 5.92% in the test on Acinetobacter baumannii; 4.61% in the test with Escherichia coli; 11.78% in the test with Klebsiella pneumoniae; 4.35% in the test on Candida albicans; -9.69% with Cryptococcus neoformans.
With `N#Cc1n[nH]c2nc[nH]c(=O)c12`, the Inhibition with Staphylococcus aureus was 10.72%; in the test on Acinetobacter baumannii, -7.81%; with Escherichia coli it was 9.33%; in the test on Klebsiella pneumoniae it was 13.07%; with Candida albicans, 0.58%; in the test on Cryptococcus neoformans, -10.99%.
For the compound `Cc1nc(N)nc(Nc2ccc(C#N)cc2)c1Br`, the Inhibition in the test with Staphylococcus aureus is 13.25%; in the test with Acinetobacter baumannii it was -2.28%; in the test on Escherichia coli, 22.67%; in the test with Klebsiella pneumoniae, 5.37%; in the test with Candida albicans, 0.12%; with Cryptococcus neoformans it was -9.52%.
As for `O=C1c2ccccc2C(O)(c2ccccc2)N1c1ccncc1` (stereo not given), the Inhibition was 8.72% in the test on Staphylococcus aureus; -12.43% in the test on Acinetobacter baumannii; 4.92% in the test on Escherichia coli; 13.13% with Klebsiella pneumoniae; 2.44% in the test on Candida albicans; -3.79% in the test on Cryptococcus neoformans.
On to `CC(C)(C)c1ccc(OCC(=O)O)cc1`, for which the Inhibition in the test with Staphylococcus aureus was 4.22%; in the test with Acinetobacter baumannii it was -1%; with Escherichia coli it was 10.46%; in the test with Klebsiella pneumoniae, 8.68%; in the test with Candida albicans, 8.84%; with Cryptococcus neoformans, -1.59%.
In the case of `Cc1cc(C)c(C#N)c(Sc2nc(C)c([N+](=O)[O-])c(C)c2C#N)n1`, the Inhibition in the test with Staphylococcus aureus is 33.8%; in the test on Acinetobacter baumannii it was 4.2%; in the test on Escherichia coli it was 1.58%; in the test on Klebsiella pneumoniae, 21.76%; in the test on Candida albicans, 8.27%; in the test with Cryptococcus neoformans it was 2.92%.
For `Cc1ccc2c(c1)c1ccc3c(c1n2C)C(=O)C=CC3=O`, the Inhibition with Staphylococcus aureus is 2.62%; in the test on Acinetobacter baumannii, -23.42%; in the test on Escherichia coli, 6.78%; in the test with Klebsiella pneumoniae it was 6.78%; with Candida albicans, 22.6%; in the test on Cryptococcus neoformans, 22.59%.
`Cc1cccc(C)c1NC(=O)Nc1ccc(S(N)(=O)=O)cc1`: the Inhibition with Staphylococcus aureus is -3.68%; in the test on Acinetobacter baumannii, 5.47%; in the test with Escherichia coli it was 8.39%; in the test with Klebsiella pneumoniae, 5.63%; in the test on Candida albicans, 0.87%; in the test with Cryptococcus neoformans it was -12.09%.
Take `S=c1c2nc[nH]c2ncn1CCSC1=NC=NC2=NC=NC21` (stereo not given): the Inhibition in the test with Staphylococcus aureus is 4.54%; in the test on Acinetobacter baumannii, -14.19%; with Escherichia coli, 7.44%; with Klebsiella pneumoniae, 7.27%; in the test with Candida albicans, 5.38%; in the test with Cryptococcus neoformans, -9.8%.
Take `Cn1c(=O)c2c(nc(N3CCOCC3)n2C)n(C)c1=O`: the Inhibition in the test on Staphylococcus aureus is 9.23%; in the test on Acinetobacter baumannii, 6.55%; in the test with Escherichia coli, 2.94%; with Klebsiella pneumoniae, 9.52%; with Candida albicans it was 2.91%; in the test on Cryptococcus neoformans, -9.23%.
As for `Nc1nnc(-c2cccnc2)s1`, the Inhibition is -3.99% in the test on Staphylococcus aureus; -10.83% with Acinetobacter baumannii; 3.28% with Escherichia coli; -1.35% in the test with Klebsiella pneumoniae; 0.77% in the test with Candida albicans; -10.94% with Cryptococcus neoformans.
Take `Oc1ccc(Nc2ccnc3cc(Cl)ccc23)cc1`: the Inhibition is -0.21% with Staphylococcus aureus; 16.04% with Acinetobacter baumannii; -4.01% with Escherichia coli; 17.31% in the test with Klebsiella pneumoniae; 0.86% with Candida albicans; -3.23% in the test with Cryptococcus neoformans.
In the case of `CCOC(=O)c1[nH]c(C(=O)O)c(OC(=O)CC)c1C`, the Inhibition in the test with Staphylococcus aureus was 3.4%; in the test on Acinetobacter baumannii it was 12.19%; in the test with Escherichia coli, 5.33%; in the test on Klebsiella pneumoniae it was 12.1%; in the test with Candida albicans it was 11.4%; in the test with Cryptococcus neoformans, -14.68%.
Regarding `CCC(C)Nc1nc2c(c(=O)n(C)c(=O)n2C)n1C` (stereo not given), the Inhibition with Staphylococcus aureus is 12.63%; in the test with Acinetobacter baumannii, 12.04%; with Escherichia coli, -1.91%; with Klebsiella pneumoniae, 12.65%; in the test on Candida albicans, 3.5%; with Cryptococcus neoformans it was -7.05%.
For the compound `Nc1ccc(/N=N/c2ccccc2)c2ccccc12`, the Inhibition was 1.47% in the test with Staphylococcus aureus; -18.91% in the test on Acinetobacter baumannii; 11.66% in the test with Escherichia coli; 8.12% in the test on Klebsiella pneumoniae; 1.76% in the test on Candida albicans; -16.64% in the test on Cryptococcus neoformans.
In the case of `c1ccc(CSc2nnc3c4ccccc4c4ccccc4c3n2)cc1`, the Inhibition in the test with Staphylococcus aureus was -1.68%; in the test on Acinetobacter baumannii it was 11.2%; in the test on Escherichia coli, 0.12%; with Klebsiella pneumoniae, 1.09%; with Candida albicans, 5.6%; in the test on Cryptococcus neoformans, -12.52%.
As to `COc1cc(NC(=O)CCl)ccc(=O)c1`, the Inhibition with Staphylococcus aureus is -5.48%; with Acinetobacter baumannii, 6.09%; in the test with Escherichia coli, 9.48%; with Klebsiella pneumoniae, 4.54%; in the test with Candida albicans, 1.92%; in the test on Cryptococcus neoformans, -8.46%.
Take `CC(C)(C)NC(=O)c1ccc(C(=O)NC(C)(C)C)cc1`: the Inhibition in the test on Staphylococcus aureus was -9.07%; in the test with Acinetobacter baumannii it was -9.96%; in the test with Escherichia coli, 2.15%; in the test on Klebsiella pneumoniae, 15.3%; with Candida albicans, 8.15%; with Cryptococcus neoformans, -7.37%.
As for `O=C(NC(=S)Nc1cccc2c(O)cccc12)c1cccc(Br)c1`, the Inhibition in the test with Staphylococcus aureus was 25.64%; in the test on Acinetobacter baumannii it was -2.51%; in the test with Escherichia coli, 14.87%; in the test with Klebsiella pneumoniae, 10.97%; with Candida albicans it was 12.3%; in the test on Cryptococcus neoformans, -5.01%.
